Measurements as given in PubChem BioAssay (Tox21).
Several values for one entry are separate records, joined by “and”; a condition that tells them apart may be missing. Equal values may be shown once. Records with an inconclusive call do not appear. Activity calls are given as the source filed them. Calls come from the whole dose curve; as a rule, active = well fitted cell-killing curve with a large enough effect in the repeat runs; inconclusive = weak or mixed curves, or effect the other way; inactive = no such curve, though single readings can be large or run the other way.

Test: qHTS assay for identifying genotoxic compounds that show differential cytotoxicity against isogenic chicken DT40 cell lines with known DNA damage response pathways - Rev3 mutant cell line (AID 743014); note: nearly all actives have a fitted effect of over 55% in size
Conditions: chicken DT40 Rev3-/- viability, CellTiter-Glo, 40 h; series mostly up to 68.4 µM; activity, negative = cytotoxicity: at the top concentration
Description: National Center for Advancing Translational Sciences [NCATS]
NIH Chemical Genomics Center [NCGC]
U.S. Environmental Protection Agency [EPA]
National Institutes of Environmental Health Sciences [NIEHS]
National Toxicology Program [NTP]
U.S. Food and Drug Administration [FDA]
DNA repair pathways play a critical role in cellular homeostasis by repairing DNA damage induced by endogenous processes and xenobiotics. Isogenic chicken DT40 cell lines deficient in different DNA repair pathways can be used to identify genotoxic compounds and aid in characterizing the nature of the DNA damage induced. Two DNA repair-deficient cell lines with disrupted genes, Rad54/Ku70 or Rev3, were used to screen the Tox21 10K compound library. Possible genotoxicity was based on the presence of a significant increase in cytotoxicity in one or more of the DNA repair-deficient cell lines compared to that observed in the parental DNA repair-proficient cell line. CellTiter Glo viability assay (Promega, Madison, WI) was used to measure cell viability in these cells after compound treatment. This assay includes the data from the Rev3 mutant cell line.
Tox21 Assay Protocol Summary:
300 DT40 mutant cells in 5 uL/well were dispensed into white, solid-bottom 1536-well plates using a Multidrop Combi (ThermoFisher Scientific, Waltham, MA) dispenser. After the assay plates were incubated at 37 C/5% CO2 for approximately 0.5 hour, 23 nL of compounds dissolved in DMSO, positive controls or DMSO only was transferred into the assay plate by a pintool work station (Kalypsys, San Diego, CA). The assay plates were incubated at 37 C/5% CO2 for 40 hours. After 5 uL per well of CellTiter-Glo reagent was added into each well of the assay plates, the plates were incubated for 30 min at room temperature and the luminescence intensity of the plates was measured using a ViewLux (PerkinElmer, Shelton, CT) plate reader.
% is set by controls: 0 for no effect and ±100 for the full control effect; potency is the fitted concentration of half-maximal effect.

Compound	activity, negative = cytotoxicity	Potency
ClCC(Cl)(Cl)Cl	2.29% [at 95 µM] (inactive)	
CN(C)CCc1ccc(O)cc1	14% (inactive)	
Cc1coc2c1CCC(C)C2 (stereo not given)	-5.53% [at 95 µM] (inactive)	
CC(C)CC#N	-2.34% [at 95 µM] (inactive)	
CC(Oc1ccc(Oc2ncc(C(F)(F)F)cc2Cl)cc1)C(=O)O (stereo not given)		68.6 µM (active)
CNC(=O)Oc1ccc(N(C)C)c(C)c1		34.4 µM (active)
N#CCNCC#N	0.0741% (inactive)	
O=c1oc2ccccc2c(O)c1C1CCCc2ccccc21 (stereo not given)	-16.7% (inactive)	
CCc1cc2c(s1)-n1c(C)nnc1CN=C2c1ccccc1Cl	-13.5% (inactive)	
O=C(Cc1ccccc1)OCc1ccccc1	-19.3% [at 95 µM] (inactive)	
CC(C)CC(N(C)C)C1(c2ccc(Cl)cc2)CCC1 (stereo not given)	-14.7% (inactive)	
COCC(=O)N(c1c(C)cccc1C)N1CCOC1=O	-13.7% (inactive)	
C[C@]1(O)CC[C@H]2[C@@H]3CCC4=CC(=O)CC[C@]4(C)[C@@]3(F)[C@@H](O)C[C@@]21C	5.33% [at 95 µM] (inactive)	
COc1ccc(C(=O)N2CCCC2=O)cc1	15.3% (inactive)	
ClC(Cl)Br	8.96% [at 95 µM] (inactive)	
CCN(CC)CCOC(=O)C(C)(c1ccccc1)c1ccccc1		11.9 µM (active)
COC(=O)COc1ccc(Cl)cc1Cl	-27.4% (inactive)	
Cc1cccc(C#N)c1	5.98% (inactive)	
O=C(NCO)NCO	-20.2% [at 95 µM] (inactive)	
Nc1ccccc1Cl	-24.4% (inactive)	

Compound	activity, negative = cytotoxicity	Potency
CNC(=O)Oc1c(C(C)(C)C)cc(C)cc1C(C)(C)C	-1.04% (inactive)	
CCOP(=S)(OCC)Oc1cc(-c2ccccc2)on1		61.1 µM (active)
CCC(Cl)[N+](=O)[O-] (stereo not given)	-6.25% [at 95 µM] (inactive)	
CCCCCCBr	4.08% [at 95 µM] (inactive)	
CCC1(c2ccccc2)C(=O)NC(=O)NC1=O		inactive
CNC(=O)Oc1cccc(C(C)C)c1	-15.7% (inactive)	
COC(=O)C(c1ccccc1)C1CCCCN1 (stereo not given)		inactive
OCCSCSCCO	-3.14% (inactive)	
CC(=O)CCc1ccc2c(c1)OCO2	-5.8% (inactive)	
OC(c1ccc(F)cc1)(c1cncnc1)c1ccccc1Cl (stereo not given)		30.6 µM (active)
CC1(C)C(=O)NC(=O)NC1=O	-17.6% (inactive)	
N#CC(CCc1ccc(Cl)cc1)(Cn1cncn1)c1ccccc1 (stereo not given)		13.7 µM (active)
[As]#[In]	-7.14% (inactive)	
BrCCCCCCBr	-7.89% (inactive)	
CCCCc1c(C)nc(NCC)[nH]c1=O	-12.1% (inactive)	
COC(=O)c1ccccc1S(=O)(=O)NC(=O)N(C)c1nc(C)nc(OC)n1	-0.345% [at 95 µM] (inactive)	
CCCSP(=O)(OCC)Oc1ccc(Br)cc1Cl (stereo not given)		33.3 µM (active)
C[C@H]1CCC[C@H](O)CCCCCc2cc(O)cc(O)c2C(=O)O1		26.6 µM (active) and 27.5 µM (active)
O=NN1CCCCC1	1.3% (inactive)	
CCN(CC)C(C)C(=O)c1ccccc1 (stereo not given)	0.285% (inactive)	
